Inconclusive results are not listed. Entries that show only a call come without a potency. The source made the active and inactive calls. The call rests on the fitted dose curve; in most records, active means well fitted cell-killing curve with a large enough effect in the repeat runs; inconclusive means weak or mixed curves, or effect the other way; inactive means flat fitted curve, though single readings scatter.
Potency means the concentration at half of the fitted maximal effect.

The experiment is described as follows: Nuclear factor erythroid 2-related factor 2/antioxidant responsive element (Nrf2/ARE) small molecule agonists: qHTS cell viability counter screen in human keratinocytes (AID 1919968). Further: nearly all actives have a fitted effect of over 55% in size. The settings on record: KeratinoSens HaCaT ARE cells viability, CellTiter-Fluor, 24 h; series mostly up to 92.4 µM. In outline:
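KeratinoSens cells (HaCaT keratinocytes stably carrying an ARE-luciferase reporter) were seeded at 1,500 cells/well and rested 5 h at 37 C/5% CO2. They were then exposed to compounds in DMSO for 23 h. Viability was read by CellTiter-Fluor fluorescence after 1 h.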
For the compound `CCN(CC)C(=O)N[C@@H]1C=C2c3cccc4[nH]cc(c34)C[C@@H]2N(C)C1`, the Potency result was “inactive”.

As to `O=[N+]([O-])c1ccc2c3c(cccc13)CC2`, the Potency entry is “inactive”.

Turning to `CCCN(CCC)C(=O)Cc1c(-c2ccc(Cl)cc2)nc2ccc(Cl)cn12`, the Potency result was “inactive”.

On to `CC(C)[C@H](C(=O)O[C@H](C#N)c1cccc(Oc2ccccc2)c1)c1ccc(Cl)cc1`, for which the Potency entry was “inactive”.

As to `CCC(C(N)=O)N1CCCC1=O` (stereo not given), the Potency result is “inactive”.

On to `CCOC(=O)C(Cl)Cc1cc(-n2nc(C)n(C(F)F)c2=O)c(F)cc1Cl` (stereo not given), for which the Potency entry was “inactive”.

Consider `CCO/N=C(\CC)C1=C(O)CC(c2c(C)cc(C)cc2C)CC1=O` (stereo not given), for which the Potency entry was “inactive”.

Regarding `Oc1ccc2ccc3cccc4ccc1c2c34`, the Potency result was “inactive”.

`O=C(O)CCCCCCNC1c2ccccc2CCc2ccccc21`: the Potency result was “inactive”.

Turning to `COP(=O)(OC)O/C(=C\Cl)c1cc(Cl)c(Cl)cc1Cl`, the Potency result is “inactive”.

In the case of `CS(=O)(=O)c1ccc(C(=O)C2C(=O)CCCC2=O)c(Cl)c1COCC(F)(F)F`, the Potency result was “inactive”.

For `O=C(N/N=C/c1ccc([N+](=O)[O-])o1)c1cc([N+](=O)[O-])cc([N+](=O)[O-])c1O`, the Potency entry is “inactive”.

In the case of `CCCCC(=O)Cl`, the Potency result is “inactive”.

As to `COC(=O)C(C)N(C(=O)c1ccco1)c1c(C)cccc1C` (stereo not given), the Potency entry is “inactive”.

With `COc1cnc(OC)n2nc(NS(=O)(=O)c3c(OCC(F)F)cccc3C(F)(F)F)nc12`, the Potency entry was “inactive”.

For the compound `COC1=CC(=O)O[C@@H](CCc2ccccc2)C1`, the Potency entry was “inactive”.

Turning to `O=C1C(Cl)C(CCl)CN1c1cccc(C(F)(F)F)c1` (stereo not given), the Potency result was “inactive”.

In the case of `ClC(Cl)C(Cl)Cl`, the Potency entry is “inactive”.

Regarding `CCCCCCCC(=O)Cl`, the Potency entry was “inactive”.

As to `O=[N+]([O-])c1cc([N+](=O)[O-])c2ccccc2c1`, the Potency result is “inactive”.

For `CCCCCCCCCCCCN(C)C`, the Potency result was “inactive”.

As to `C=CC[C@]1(O)CC[C@H]2[C@@H]3CCC4=CC(=O)CCC4=C3C=C[C@@]21C`, the Potency entry was “inactive”.

Turning to `Cc1cccc2sc3nncn3c12`, the Potency result is “inactive”.

`CCCCC(CC)COC(=O)OOC(C)(C)C` (stereo not given): the Potency entry is “inactive”.

Take `CCOP(=O)(OCC)O/C(=C/Cl)c1ccc(Cl)cc1Cl`: the Potency entry is “inactive”.

For the compound `CNNC`, the Potency entry is “inactive”.

Turning to `C=C(Cl)CSC(=S)N(CC)CC`, the Potency result was “inactive”.

As for `O=C(CBr)Nc1ccc(Cl)cc1C(=O)c1ccccc1F`, the Potency entry was “inactive”.

`Nc1ccc(Cl)cc1C(=O)c1ccccc1F`: the Potency result is “inactive”.

Regarding `COc1ccc(C=O)cc1O`, the Potency result was “inactive”.

For `C[C@]12C=CC(=O)C=C1CC[C@@H]1[C@@H]2CC[C@@]2(C)[C@H]1CC[C@]2(C)O`, the Potency result is “inactive”.

Turning to `COc1cc(CC(C)N)c(OC)cc1Br` (stereo not given), the Potency result is “inactive”.

Consider `N#CCCl`, for which the Potency entry was “inactive”.

Consider `CCCCCCCCCCCCCN1CC(C)OC(C)C1` (stereo not given), for which the Potency entry was “inactive”.

For `CCN(CC)c1c([N+](=O)[O-])cc(C(F)(F)F)c(N)c1[N+](=O)[O-]`, the Potency entry is “inactive”.

Turning to `Cc1cccc(OP(=O)(Oc2cccc(C)c2)Oc2cccc(C)c2)c1`, the Potency entry is “inactive”.

`O=C(Nc1ccc2[nH]ccc2c1)c1cc2cc(F)ccc2n1Cc1cccc(F)c1`: the Potency was 24.3 µM (active).

In the case of `CSc1ccc(C(=O)C(C)(C)N2CCOCC2)cc1`, the Potency result is “inactive”.

As for `NC1=NC(=O)C(c2ccccc2)O1` (stereo not given), the Potency result is “inactive”.

`COP(=S)(OC)Oc1c(Cl)cc(C)cc1Cl`: the Potency result was “inactive”.

For the origin of these results see PubChem BioAssay (Tox21).
